Bioassay records as filed in PubChem BioAssay.
Shown is part of a subset that was picked to be rich in hits.
Methyltransferases: Primary Screen for Target Class Profiling of Small Molecule Inhibitors of Methyltransferases. purified enzyme, MTase-Glo SAH luminescence; active compounds read low. calls only at 40 µM. 3.9% of 25,000 active. AID 1745853, 2022; call rule not given here
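Each enzyme was assayed with SAM and its substrate. SAH formation detected by MTase-Glo luminescence; single-point 40 uM screen[…].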
* hit, by the source's call; ! = a repeat was not active. % is scaled to controls: 0 for no effect and ±100 for the full control effect.

`Nc1nc(NCC2CCC(CNS(=O)(=O)c3cccc4ccccc34)CC2)nc2ccccc12` (stereo not drawn) gave Methyltransferases active.
Screening CC(=O)N1CC2(CCCN2Cc2cccc(C(N)=O)c2)Cc2ccccc21 (stereo not drawn) returned Methyltransferases inactive.
O=C(CCc1nnc2n(Cc3ccccc3)c(=O)c3ccccc3n12)N1CCC(Cc2ccccc2)CC1 was read as Methyltransferases inactive.
For NC(=O)N1CCC(CC(=O)N2CCC(C3c4ncc(Br)cc4CCc4cc(Cl)cc(Br)c43)CC2)CC1 (stereo not drawn) the results were Methyltransferases active.
`CC(CCc1ccccc1)NC(=O)Cn1ccc2cc(S(=O)(=O)N3CCCCC3)ccc21` (stereo not drawn) gave Methyltransferases inactive.
CC(C)CCN1C(=O)CSc2c(c3ccccc3n2C)C1C(=O)NCc1ccccc1 (stereo not drawn) was read as Methyltransferases inactive.
OC[C@H]1O[C@@H](Oc2cc(O)cc(/C=C/c3ccc(O)cc3)c2)[C@H](O)[C@@H](O)[C@@H]1O was read as Methyltransferases active!.
`Cn1cccc1CN1C[C@@H](CO)[C@H](c2ccncc2)C1` gave Methyltransferases inactive.
CC(C)CNC(=O)N1CCn2cccc2C1C (stereo not drawn) was read as Methyltransferases inactive.
O=C(NC1CCN(CC(F)(F)F)CC1)c1ccc(-c2cccc(F)c2)nc1 was read as Methyltransferases inactive.
For CN(C)C/C=C/C(=O)Nc1cccc(C(=O)Nc2cccc(Nc3ncc(Cl)c(-c4c[nH]c5ccccc45)n3)c2)c1 the results were Methyltransferases active.
Screening CC(=O)c1c(C)cccc1O[C@@H]1O[C@H](CO)[C@@H](O)[C@H](O)[C@H]1O returned Methyltransferases active.
CC1(C(=O)NC2CCCC2)Cn2c(ccc2-c2ccccc2)C(=O)N1CCc1cccs1 (stereo not drawn) was read as Methyltransferases inactive.
For C=CC(=O)Nc1cccc(Oc2nc(Nc3ccc(N4CCN(C)CC4)cc3)ncc2Cl)c1 the results were Methyltransferases active.
`CCN(CC)CCCNC(=O)c1cc2n(n1)CC(C)(C(=O)NCc1ccccc1)N(C)C2=O` (stereo not drawn) gave Methyltransferases inactive.
Screening Cc1ccc(NC(=O)Cn2nc3n(CCC(C)C)c(=O)c4ccccc4n3c2=O)c(C)c1 returned Methyltransferases inactive.
For Nc1c2c(nc3ccccc13)CCCC2 the results were Methyltransferases active.
Screening O=S(=O)(NCCC1=CCCCC1)c1cccc(-c2nc(-c3ccccc3)no2)c1 returned Methyltransferases inactive.
For CC1=C2C3OC(=O)C(C)C3(O)CCC2(C)CCC1 (stereo not drawn) the results were Methyltransferases inactive.
CC1CCN(c2cc(NC(=O)c3ccccc3)ncn2)CC1 was read as Methyltransferases inactive.
`C[C@@H]1O[C@@H](OC[C@H]2O[C@@H](OCc3ccccc3)[C@H](O)[C@@H](O)[C@@H]2O)[C@H](O)[C@H](O)[C@H]1O` gave Methyltransferases active.
C=CCn1c(=O)c2ccc(C(=O)NC(C)CC)cc2n2c(=O)n(CC(=O)NC(C)C)nc12 (stereo not drawn) was read as Methyltransferases inactive.
`CCCn1c(=O)c2ccc(C(=O)NC3CCCC3)cc2n2c(SCC(=O)c3ccccc3)nnc12` gave Methyltransferases inactive.
For Clc1ccc(N2CCN(Cc3c[nH]c4ncccc34)CC2)cc1 the results were Methyltransferases inactive.
`O=C(c1cccc([N+](=O)[O-])c1)N1CCc2c(c3ccccc3n2CC2CC2)C1` gave Methyltransferases inactive.
CCCn1c(=O)c2ccc(C(=O)NC(C)CC)cc2n2c(=O)n(CC(=O)NCc3ccccc3)nc12 (stereo not drawn) was read as Methyltransferases inactive.
For CN(Cc1ccccc1)C(=O)Cn1c(=O)oc2cc(S(=O)(=O)N3CCCCC3)ccc21 the results were Methyltransferases inactive.
Screening CC(NC(=O)CCc1nnc2n(CCc3ccccc3)c(=O)c3ccccc3n12)c1ccccc1 (stereo not drawn) returned Methyltransferases inactive.
`O=C(c1ccncc1)N1CCCC(CN2CCCC2)CC1` (stereo not drawn) gave Methyltransferases inactive.
`CC1=C2C3OC(=O)C(C)C3(O)CCC2(C)CCC1=O` (stereo not drawn) gave Methyltransferases inactive.
For Cc1cc(C(C#N)c2ccc(Cl)cc2)c(Cl)cc1NC(=O)c1cc(I)cc(I)c1O (stereo not drawn) the results were Methyltransferases active.
Cn1ncc2c(C(=O)NC3CCCCCC3)cc(C(C)(C)C)nc21 was read as Methyltransferases inactive.
`Nc1ncnc2c1ncn2[C@@H]1O[C@H](CO)C[C@H]1O` gave Methyltransferases inactive.
`CCC(C)NC(=O)c1ccc2c(=O)n(C)c3nnc(SCC(=O)Nc4cc(F)ccc4F)n3c2c1` (stereo not drawn) gave Methyltransferases inactive.
Screening Cc1ccc(Cn2c(=O)c3ccccc3n3c(CCC(=O)N4CCN(C5CCCCC5)CC4)nnc23)cc1 returned Methyltransferases inactive.
CCC(C)NC(=O)c1ccc2c(=O)n(C)c3nnc(SCc4ccccc4)n3c2c1 (stereo not drawn) was read as Methyltransferases inactive.
`CCCn1c(=O)c2ccc(C(=O)NC(C)C)cc2n2c(=O)n(CC(=O)NC(C)C)nc12` gave Methyltransferases inactive.
`CC1(C(=O)NCc2ccccc2)Cn2c(cc3ccccc32)C(=O)N1Cc1ccccc1F` (stereo not drawn) gave Methyltransferases inactive.
Screening COc1cc(/C=C/C(=O)O[C@H]2[C@H](O)[C@@H](CO)O[C@@]2(CO)O[C@H]2O[C@H](COC(=O)c3ccc(O)cc3)[C@@H](O)[C@H](O)[C@H]2O)cc(OC)c1OC returned Methyltransferases inactive.
Screening COc1ccc(OC)c2c1cc1n2CC(C)(C(=O)NC2CCCC2)N(CCc2ccccc2)C1=O (stereo not drawn) returned Methyltransferases inactive.
`CC(C)CCn1c(=O)c2ccc(C(=O)NC3CCCCC3)cc2n2c(=O)n(Cc3ccccc3)nc12` gave Methyltransferases inactive.
`O=C1Nc2ccc(Cl)cc2[C@@](C#CC2CC2)(C(F)(F)F)O1` gave Methyltransferases active!.
Screening COC(=O)c1cc2n(n1)CC(C)(C(=O)NC1CCC(C)CC1)N(Cc1ccccc1Cl)C2=O (stereo not drawn) returned Methyltransferases inactive.
`CC(C)Cn1c(=O)c2ccccc2n2c(SCC(=O)NC3CCCCC3)nnc12` gave Methyltransferases inactive.
`CCOC(=O)c1cc2n(n1)CC(C)(C(=O)NC1CCCCC1)N(CCc1cccs1)C2=O` (stereo not drawn) gave Methyltransferases inactive.
`CCCC1c2ccc(C)n2CCN1C(=O)Nc1cc(C)ccc1C` (stereo not drawn) gave Methyltransferases inactive.
`Cc1ccc(CNC(=O)CCc2nnc3n(CCC(C)C)c(=O)c4ccccc4n23)cc1` gave Methyltransferases inactive.
